MLLE-PAM2 inh – blocks PAM2 peptide binding to the PABP1 MLLE domain | P11940 | GST-MLLE / FITC-PAM2 fluorescence polarization | inhibition, % at 20 µM | hit rate 0.36% among 360,000; in the data active = inhibition above about 35%, passing the limit was not always enough
EBV gp42 block – EBV gp42 inhibition | Q1HVG2 | hit rate 0.42% among 220,000 | Fluorescence polarization binding assay, mP read-out | inhibition, % (tested at 21.74 µM); in the data active = inhibition above about 50%
Target sequence (Q1HVG2 whole entry, looked up): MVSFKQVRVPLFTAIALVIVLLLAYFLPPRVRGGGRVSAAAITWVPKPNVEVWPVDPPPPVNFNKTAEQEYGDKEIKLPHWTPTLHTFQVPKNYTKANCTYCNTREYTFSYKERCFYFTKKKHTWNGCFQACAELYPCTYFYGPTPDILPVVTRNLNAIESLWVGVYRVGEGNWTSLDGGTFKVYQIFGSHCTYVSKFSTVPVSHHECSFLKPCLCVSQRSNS
PABP FP inh – blocks human PABP binding to poly(A) RNA; calls only at 35 µM; fluorescence polarization; P11940; hit rate 1% among 290,000;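 also: calls also rest on retests at 20 µM and on dose response follow-up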
MEX-5 binding – C. elegans MEX-5 TCR-2 RNA binding activity | Q9XUB2 | MEX-5/FITC-TCR2 RNA binding, fluorescence polarization; active compounds read low | activity score (negative = inhibition of binding), % at 10 µM | hit rate 0.38% among 300,000 | AID 1832;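 active = inhibition past about -25% in most replicates, and total fluorescence under double the plate's negative control median, limit read from the data; inconclusive = replicates evenly split on the limit, or fluorescence at least double controls; inactive = too little inhibition in most replicates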
eIF4H inh – inhibitors of RNA binding by human eIF4H | Q15056 | inhibition, % at 35 µM | eIF4H fluorescence polarization binding assay | hit rate 0.94% among 290,000;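 also: calls also rest on retests at 20 µM and on dose response follow-up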
Numbers stand for hits; 0 = inactive; ? = inconclusive; - = no result shown; + = active, no number. Compounds with a hit are over-represented: about 1.8% of the library has one in this group of screens. Unless noted, no rule for the calls is given here.

SMILES	MLLE-PAM2 inh	EBV gp42 block	PABP FP inh	MEX-5 binding	eIF4H inh
C/C(=N\NC(=O)c1cc(O)cc(O)c1)c1ccc(NC(=O)Cc2ccccc2)cc1	0	-	+	0	101
Brc1cccc(-c2nc3ccc(Br)cn3c2Cc2ccccc2)c1	0	-	-	-	-
COc1ccccc1OCC(=O)N/N=C(\C)c1ccc2ccccc2c1	0	-	-	-	-
Cn1c(=O)oc2cc(S(=O)(=O)N3CCN(c4cccc(Cl)c4)CC3)ccc21	0	0	+	0	103
CC(C)OC(=O)c1c(N)n(CCCN2CCOCC2)c2nc3ccccc3nc12	0	0	0	0	0
CC(C)NC(=O)Nc1nnc([C@@H]2C[C@H](O)[C@@H](CO)O2)s1	0	-	-	-	-
CCCCN(C=O)c1c(CC)nc2ccc(C(=O)N3CCCCC3)cn12	0	-	-	-	-
CCOC(=O)c1cc(OCC)c2c(ccc3cc(OC)ccc32)n1	0	-	-	-	-
Cc1cccc(NC(=O)CCN2CCCCC2)c1	0	-	0	0	0
CC(C)C(NC(=O)c1ccccc1)C(=O)NC1=NCCS1 (stereo not drawn)	44	0	0	0	0
CCOc1ccc(Cl)cc1-c1cc(C(=O)NCc2cccc(C(F)(F)F)c2)[nH]n1	0	-	-	-	-
CC(=O)Nc1ccc(S(=O)(=O)NNC(=O)C(=O)NNc2ccccn2)cc1	0	0	0	-45.3	0
O=C(CN1C(=O)C2CC=C(Cl)CC2C1=O)NCc1ccccc1 (stereo not drawn)	0	0	0	-27	0
CC(=O)Nc1cccc(C(=O)OCc2ccccc2)c1	0	0	0	0	0
CCOc1ccc(NC(=O)C(c2ccccn2)N(C(=O)CCl)c2ccc(OC)cc2)cc1 (stereo not drawn)	0	0	0	0	0
C/C(=N/NC(=O)c1ccc(O)cc1)c1cccc([N+](=O)[O-])c1	0	0	0	0	0
CCN(CC)CCNC(=O)c1ccc(NC(=O)c2cc(-c3ccco3)nc3ccccc23)cc1	0	-	0	0	0
COc1ccc2[nH]c(C)c(C(=O)CN3CCN(C/C=C/c4ccccc4)CC3)c2c1	0	0	0	0	0
CCOc1ccc(S(=O)(=O)Nc2ncn[nH]2)cc1	0	-	0	0	0
COC(=O)C1=CO[C@@H](O[C@@H]2OC(CO)[C@@H](O)[C@@H](O)[C@@H]2O)C2C1CC[C@]2(C)O (stereo partly drawn)	0	-	-	0	-
Cc1c(C#N)c2ncnc(-c3ccccc3)c2n1-c1ccccc1	0	60	0	0	0
OC(c1cccc(Cl)c1)c1nc(/C=C/c2ccc(C(F)(F)F)cc2)cs1 (stereo not drawn)	0	-	-	-	-
COc1ccccc1C(=O)NC(CCSC)C(=O)NC1CCCCCC1 (stereo not drawn)	0	0	+	0	0
CCC(CC)C(=O)N(C)c1c(C)nc2c(OCCOc3ccc(F)cc3)cccn12	0	-	-	-	-
CCc1nc2sc3ccccc3c(=O)c2c(=O)n1Cc1ccco1	0	0	+	0	69
SMILES	MLLE-PAM2 inh	EBV gp42 block	PABP FP inh	MEX-5 binding	eIF4H inh
O=C(NCCc1ccccc1)C1Cc2c(-c3ccc(Cl)cc3)ccnc2O1 (stereo not drawn)	0	-	-	-	-
COc1cc2ccccc2cc1C(=O)NC(=S)Nc1cccc(C(=O)O)c1	40	0	0	0	0
FC(F)(F)C1=NNC(c2ccc3ccccc3c2)=NN1	0	-	-	-	-
COc1ccc(-c2csc(NC(=O)CSc3nc(C)nc4sc(C(=O)O)c(C)c34)n2)cc1	0	65	0	0	0
O=c1c(O)cccc2cc(O)c(O)c(O)c12	38	82	+	-37	102
Cc1cc(C)n(CC2CC(=O)N(c3ccc(C)c(Cl)c3)C2=O)n1 (stereo not drawn)	0	0	+	0	?
COc1ccc(C2C3=C(CC(C)(C)CC3=O)Nc3c2c(=O)n(C)c(=O)n3C)cc1OC (stereo not drawn)	0	0	0	0	+
Cc1occc1-c1nnc(SCC(=O)Nc2ccccn2)o1	0	0	0	0	0
CCCS(=O)(=O)c1ccc(COC(=O)c2cccc(NC(=O)C(C)C)c2)cc1	0	0	+	0	+
N#Cc1ccsc1NC(=O)COC(=O)CCCSc1nc2ccccc2s1	0	0	+	0	101.7
CC1CCN(C(=O)CSc2nncn2-c2ccccn2)CC1	39	0	0	0	0
COc1cc(-c2nnc(SCC(=O)c3cc(C)n(CC4CCCO4)c3C)o2)cc(OC)c1OC (stereo not drawn)	0	0	+	0	70
CC1C/C(=C/c2cccn2C)C(=O)/C(=C/c2cccn2C)C1 (stereo not drawn)	0	0	+	0	58
CC1(C(=O)Nc2ccc3[nH]ncc3c2)CCN1C(=O)Cc1ccc(-c2ccccc2)cc1 (stereo not drawn)	0	-	-	-	-
Cc1ccc(OC(=O)COc2ccccc2C)c(-n2nc3ccccc3n2)c1	53.4	0	0	0	0
COc1ccc(N=Cc2c(O)n(-c3cccc(C)n3)c(=O)c3ccccc23)c(OC)c1	0	0	?	-69	?
Cc1ccc(S(=O)(=O)N2C[C@H]3[C@H]4C(=O)N(Cc5ccccc5)C(=O)[C@H]4CC(=O)[C@H]3[C@@H]2c2ccccc2)cc1	0	-	-	-	-
S=C1SC2(CCCCCC2)NC2=C1CCCCC2	0	-	-	-	-
O=C1CSC(=S)N1N1C(=O)c2cccc([N+](=O)[O-])c2C1=O	-	0	0	-27.8	0
CCCCC(=Nc1ccc(N)cc1)C1=C(O)C(C(=O)OC)C(C)(C)CC1=O (stereo not drawn)	0	0	+	0	42.4
COc1ccccc1C(=O)NCC(=O)NNc1ncnc(N)c1[N+](=O)[O-]	-	0	0	0	0
Cc1ccccc1-c1cc2nc(Oc3cccc4ccccc34)n(C)c(=O)c2s1	0	-	-	-	-
Cc1ccc(/C=C(\C#N)C(=O)Nc2c(C)cccc2C)s1	0	0	0	-46	0
CC1(C(=O)NC(=S)N(CCC#N)c2ccccc2)CC1(Cl)Cl (stereo not drawn)	47	0	0	0	0
O=C(NC(=S)Nc1ccc2c(c1)OCCO2)c1cccc(Br)c1	40.0	0	0	0	0
SMILES	MLLE-PAM2 inh	EBV gp42 block	PABP FP inh	MEX-5 binding	eIF4H inh
Cc1noc(/C=C/N(C)C)c1S(=O)(=O)N1CCC(C(=O)O)CC1	0	0	0	-30	0
CCCCC1=CC2=C(c3ccco3)C(=O)C(C)(OC(=O)c3ccc(OC)cc3)C(=O)C2=CN1CCCCO (stereo not drawn)	0	0	?	0	?
Fc1cccc(Cc2c(-c3ccco3)nc3c4ccccc4ccn23)c1	0	-	-	-	-
CCOC(=O)CC(S(=O)(=O)c1ccccc1)S(=O)(=O)c1ccccc1	0	-	-	-	-
Cc1cc(C)c2nc(-c3ccccn3)cc(C(=O)NCc3ccco3)c2c1	0	0	+	0	47.6
N#CC1(C#N)CC(C=O)=C(N)C1(C#N)CC(=O)C12CC3CC(CC(C3)C1)C2 (stereo not drawn)	0	142.1	0	0	0
Cc1ccc(C)c(NC(=O)COC(=O)c2ccc3c(c2)OCO3)c1	0	0	+	0	14.0
O=C(CSc1nnc(-c2cccnc2)o1)Nc1ccccc1F	44	-	-	0	-
CCCNC(=O)C1(C)CCN(Cc2ccc(OC)c3ccccc23)C1 (stereo not drawn)	0	-	-	-	-
